Where “and” joins values, the source holds several entries; their conditions need not be identical. Equal values may be shown once. The source holds several records for some structures; these can differ, active in one and inactive in another. Calls of active or inactive are those of the source. The calls were made as follows: active = hit-call score of the fitted dose curve at least 0.9, where 1 is the maximum; inactive = score below 0.9.

In PubChem BioAssay (EPA / NIEHS) one finds outcome and AC50 data, which are given here for eleven molecules.

Experiment [1] in a line: ATG_GLI_CIS: Attagene CIS-FACTORIAL HepG2 Assay for human Zinc Finger Protein GLI1 (AID 2282945). The following applies: HepG2, Attagene cis-factorial reporter mRNA, GLI element; actives raise or lower the signal. Summed up:
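HepG2 cells transiently transfected with cis-promoter multiplexed reporter units report endogenous transcription factor activity. After 24 h chemical exposure, reporter mRNA was quantified by RT-PCR, 6-FAM labelling, HpaI digestion and capillary electrophoresis, with bidirectional fitting against DMSO.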

For experiment [2], the target named is Bile acid receptor (Homo sapiens) (UniProt Q96RI1). Kind of experiment: ATG_IR1_CIS: Attagene CIS-FACTORIAL HepG2 Assay for human Nuclear Receptor Subfamily 1 Group H Member 4 (NR1H4), IR1 submotif (AID 2282946). The conditions noted are these: IR1 reporter transcription, actives raise or lower the signal. Summed up: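 Readout: reporter transcript levels by RT-PCR with fluorescent capillary electrophoresis, from HepG2 cells transiently transfected with multiplexed cis-regulated reporters and dosed 24 h. Gain- or loss-of-signal fitted versus DMSO negative control.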
Chain of Bile acid receptor (Homo sapiens) (Q96RI1 whole entry, looked up): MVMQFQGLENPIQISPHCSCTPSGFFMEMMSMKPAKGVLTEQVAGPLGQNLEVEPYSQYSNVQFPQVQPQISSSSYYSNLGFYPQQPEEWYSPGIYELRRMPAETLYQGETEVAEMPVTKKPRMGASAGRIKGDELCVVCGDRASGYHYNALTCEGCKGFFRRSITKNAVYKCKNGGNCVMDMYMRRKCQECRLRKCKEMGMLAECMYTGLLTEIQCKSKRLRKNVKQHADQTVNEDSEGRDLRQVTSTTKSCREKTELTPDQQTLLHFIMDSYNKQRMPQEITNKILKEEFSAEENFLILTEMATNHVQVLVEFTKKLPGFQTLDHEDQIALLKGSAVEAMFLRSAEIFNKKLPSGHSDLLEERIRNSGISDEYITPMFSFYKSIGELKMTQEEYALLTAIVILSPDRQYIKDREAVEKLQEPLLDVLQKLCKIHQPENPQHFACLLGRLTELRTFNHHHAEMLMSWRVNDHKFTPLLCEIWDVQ

A short description of experiment [3]: ATG_GRE_CIS: Attagene CIS-FACTORIAL HepG2 Assay for human Glucocorticoid Response Elements (GRE) (AID 2282947). The conditions noted are these: HepG2 GRE cis-reporter, Attagene multiplex mRNA; actives raise or lower the signal. Summed up:
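Cells (HepG2) bearing transfected cis-promoter reporter transcription units were treated with chemical for 24 hours. Reporter mRNA was measured via RT-PCR with capillary electrophoresis, and activity was fitted in both directions relative to DMSO.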

The nature of experiment [4]: ATG_ISRE_CIS: Attagene CIS-FACTORIAL HepG2 Assay for human Interferon Regulatory Factor 1 (IRF1) binding to an Interferon-Stimulated Response Element (ISRE) (AID 2282948). The conditions noted are these: HepG2 ISRE cis-reporter (Attagene), mRNA transcription readout; actives raise or lower the signal. In short, it runs like this:
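Signal reflects induction or loss of ISRE-linked reporter mRNA in transiently transfected HepG2 cells after a 24 h treatment, detected by fluorescent RT-PCR fragments on capillary electrophoresis and normalised to DMSO.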

A short description of experiment [5]: ATG_M_32_CIS: Attagene CIS-FACTORIAL HepG2 Assay for M32 Transcription Factor (Internal Marker) (AID 2282949).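 Also: background control marker of the multiplexed CIS panel rather than a real target.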 The following applies: HepG2 Attagene cis-factorial M32 reporter, mRNA; actives raise or lower the signal. In short, it runs like this:
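HepG2 human liver cells transiently transfected with cis-promoter-driven multiple reporter transcription units, dosed 24 h. Reporter mRNA quantified by RT-PCR, FAM-labelled primer extension, HpaI digest and capillary electrophoresis; bidirectional fit versus DMSO baseline.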

The nature of experiment [6]: ATG_M_06_CIS: Attagene CIS-FACTORIAL HepG2 Assay for M06 Transcription Factor (Internal Marker) (AID 2282950). The conditions noted are these: HepG2 Attagene CIS-FACTORIAL M06 internal marker reporter; actives raise or lower the signal. In short, it runs like this:
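HepG2 liver cells, 24 h exposure. Reporter transcripts from transfected cis-element constructs quantified by RT-PCR/capillary electrophoresis fluorescence. Bidirectional curve fit against DMSO.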

Experiment [7] deals with Hypoxia-inducible factor 1-alpha (Homo sapiens) (UniProt Q16665). Kind of experiment: ATG_HIF1a_CIS: Attagene CIS-FACTORIAL HepG2 Assay for human Hypoxia Inducible Factor 1 (HIF1A) (AID 2282951). The conditions noted are these: HepG2 Attagene cis-factorial HIF1a reporter transcription; actives raise or lower the signal. Summed up:
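Transient MRTU transfection of human HepG2 liver cells, 24 h compound treatment, then total RNA isolation, oligo(dT) reverse transcription, PCR amplification, fluorescent labelling and capillary electrophoresis of reporter fragments. Gain or loss relative to DMSO.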

Experiment [8] addresses Hepatocyte nuclear factor 6 (Homo sapiens) (UniProt Q9UBC0). Kind of experiment: ATG_HNF6_CIS: Attagene CIS-FACTORIAL HepG2 Assay for human Hepatocyte Nuclear Factor 6 (HNF6) (AID 2282952). The conditions noted are these: HepG2 Attagene cis-factorial HNF6 reporter transcription; actives raise or lower the signal. In short, it runs like this: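 Endogenous factor activity read in transiently transfected HepG2 via promoter-regulated reporter transcripts. RNA harvested 24 h post-dosing, reverse-transcribed, PCR-amplified, FAM-labelled, HpaI-digested and resolved by capillary electrophoresis; fitted in both directions against DMSO.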

In experiment [9] the target is Heat shock factor protein 1 (Homo sapiens) (UniProt Q00613). Kind of experiment: ATG_HSE_CIS: Attagene CIS-FACTORIAL HepG2 Assay for human Heat Shock Transcription Factor 1 (HSE) (AID 2282953). The following applies: HepG2 HSE cis-reporter, Attagene RNA transcription; actives raise or lower the signal. In short, it runs like this:
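Endogenous transcription factor activity captured via cis-promoter reporter units transfected into HepG2; treatment lasted 24 h. Fluorescence intensity of reporter fragments analysed with bidirectional curve fitting, DMSO baseline.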

Experiment [10] in a line: ATG_MRE_CIS: Attagene CIS-FACTORIAL HepG2 Assay for human Metal Responsive Element (MRE) (AID 2282954). The following applies: HepG2 MRE cis-reporter transcription, Attagene multiplex; actives raise or lower the signal. Summed up: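 Cells were transfected with cis-promoter reporter transcription units, then dosed for 24 h. RNA was reverse-transcribed, amplified, fluorescently labelled and resolved by capillary electrophoresis, and activity was fitted in both directions relative to DMSO.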

Chain of Heat shock factor protein 1 (Homo sapiens) (Q00613 whole entry, looked up, the tested form may be a part): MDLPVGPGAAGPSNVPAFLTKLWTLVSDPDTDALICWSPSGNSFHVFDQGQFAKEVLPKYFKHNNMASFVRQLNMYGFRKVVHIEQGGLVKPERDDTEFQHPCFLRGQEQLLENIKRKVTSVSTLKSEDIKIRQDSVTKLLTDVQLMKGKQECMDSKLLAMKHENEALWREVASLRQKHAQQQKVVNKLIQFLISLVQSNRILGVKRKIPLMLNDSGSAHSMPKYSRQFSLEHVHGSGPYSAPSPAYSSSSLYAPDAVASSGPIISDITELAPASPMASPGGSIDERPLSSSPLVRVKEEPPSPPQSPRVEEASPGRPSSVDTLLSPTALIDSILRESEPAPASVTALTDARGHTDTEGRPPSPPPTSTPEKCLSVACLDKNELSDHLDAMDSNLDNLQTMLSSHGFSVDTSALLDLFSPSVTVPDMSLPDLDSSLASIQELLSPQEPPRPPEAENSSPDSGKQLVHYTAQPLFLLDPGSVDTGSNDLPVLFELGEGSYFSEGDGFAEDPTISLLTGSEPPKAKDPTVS
Chain of Hypoxia-inducible factor 1-alpha (Homo sapiens) (Q16665 whole entry, looked up, the tested form may be a part): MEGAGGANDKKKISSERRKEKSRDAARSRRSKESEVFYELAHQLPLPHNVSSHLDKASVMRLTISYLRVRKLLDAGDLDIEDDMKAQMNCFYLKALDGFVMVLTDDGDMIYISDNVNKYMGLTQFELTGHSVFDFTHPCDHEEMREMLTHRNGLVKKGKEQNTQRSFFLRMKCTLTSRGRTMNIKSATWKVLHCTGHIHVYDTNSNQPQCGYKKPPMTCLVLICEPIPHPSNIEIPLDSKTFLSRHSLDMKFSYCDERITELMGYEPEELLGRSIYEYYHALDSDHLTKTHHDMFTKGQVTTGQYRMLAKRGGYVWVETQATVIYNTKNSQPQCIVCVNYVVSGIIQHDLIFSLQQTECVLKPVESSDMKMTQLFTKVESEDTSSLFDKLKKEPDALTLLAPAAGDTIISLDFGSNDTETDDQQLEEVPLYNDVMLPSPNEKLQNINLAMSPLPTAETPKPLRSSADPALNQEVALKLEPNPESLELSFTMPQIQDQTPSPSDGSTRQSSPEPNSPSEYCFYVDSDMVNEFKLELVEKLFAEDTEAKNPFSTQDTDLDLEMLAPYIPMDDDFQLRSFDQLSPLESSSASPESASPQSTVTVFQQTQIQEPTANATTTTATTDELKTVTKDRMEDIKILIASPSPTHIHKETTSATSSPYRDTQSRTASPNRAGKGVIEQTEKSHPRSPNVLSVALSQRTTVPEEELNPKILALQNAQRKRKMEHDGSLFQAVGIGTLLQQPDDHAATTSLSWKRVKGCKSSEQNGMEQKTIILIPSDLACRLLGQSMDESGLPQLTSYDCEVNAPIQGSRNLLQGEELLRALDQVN
Chain of Hepatocyte nuclear factor 6 (Homo sapiens) (Q9UBC0 whole entry, looked up): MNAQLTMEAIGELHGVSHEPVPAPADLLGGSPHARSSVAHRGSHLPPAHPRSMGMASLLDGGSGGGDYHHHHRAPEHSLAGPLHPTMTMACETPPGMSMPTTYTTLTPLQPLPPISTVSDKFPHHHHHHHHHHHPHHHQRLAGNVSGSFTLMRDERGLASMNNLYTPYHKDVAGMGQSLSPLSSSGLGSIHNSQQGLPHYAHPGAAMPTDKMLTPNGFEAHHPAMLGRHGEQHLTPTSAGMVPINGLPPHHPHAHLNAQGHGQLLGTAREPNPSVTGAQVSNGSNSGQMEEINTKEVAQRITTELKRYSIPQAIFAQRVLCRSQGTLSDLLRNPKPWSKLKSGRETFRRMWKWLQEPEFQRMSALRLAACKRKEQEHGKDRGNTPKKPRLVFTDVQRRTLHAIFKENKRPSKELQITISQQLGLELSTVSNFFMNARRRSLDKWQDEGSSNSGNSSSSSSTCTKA

As for `O=C1OC2(c3ccc(O)cc3Oc3cc(O)ccc32)c2ccccc21`, the molecule was called inactive in experiment [1], in [2], in experiment [3], in [4], in experiment [5] and in experiment [6]. Further, the call in experiment [7], in experiment [8], in experiment [9] and in experiment [10] was inactive.
Consider `C=CC(C)(CCC=C(C)C)OC(=O)CC` (stereo unspecified), for which the call in [1], in experiment [2], in experiment [3], in [4], in experiment [5] and in [6] was inactive. Moreover, the call in [7], in experiment [8], in experiment [9] and in [10] was inactive.
Turning to `COc1ccccc1O`, the molecule was called inactive in [1], in [2], in experiment [3], in experiment [4], in experiment [5] and in experiment [6]. In addition, the molecule was called inactive in experiment [7], in experiment [8], in experiment [9] and in [10].
For orientation: AC50 means the concentration giving half of the maximal activity seen. Regarding `O=C(c1ccc(OCCN2CCCCC2)cc1)c1c(-c2ccc(O)cc2)sc2cc(O)ccc12`, the AC50 in experiment [1] is 11.1 µM (active) and 15.2 µM (active); in [3] it was 20.2 µM (active); in [4], 11.1 µM (active) and 17 µM (active) and 14.8 µM (active); in experiment [8], 11.1 µM (active) and 21.4 µM (active); in experiment [9], 17.2 µM (active) and 17.7 µM (active) and 19.8 µM (active); in experiment [10], 15.8 µM (active) [middle of 4 runs]. Also, the result in experiment [1], in [3], in [4], in experiment [5], in experiment [6] and in experiment [8] was inactive. Also, the molecule was classed as inactive in experiment [9] and in [10].
As to `Brc1cc(Br)cc(Br)c1`, the outcome in experiment [1], in experiment [2], in [3], in experiment [4], in experiment [5] and in [6] was inactive. Moreover, the outcome in experiment [7], in experiment [8], in experiment [9] and in [10] was inactive.
As for `C=C1CC[C@H]2O[C@]2(C)CC[C@@H]2[C@@H]1CC2(C)C`, the result in [1], in [2], in experiment [3], in experiment [4], in experiment [5] and in [6] was inactive. Further, the molecule was called inactive in experiment [7], in [8], in [9] and in experiment [10].
As to `CC(=O)C1C(=O)C=C(C)OC1=O` (stereo unspecified), the result in experiment [1], in [2], in [3], in experiment [4], in experiment [5] and in experiment [6] was inactive. The molecule was classed as inactive in experiment [7], in experiment [8], in [9] and in experiment [10].
Regarding `C#C[C@]1(O)CC[C@H]2[C@@H]3CCc4cc(O)ccc4[C@H]3CC[C@@]21C`, the AC50 is 98.4 µM (active) and 72.2 µM (active) and 62.4 µM (active) in [1]; 159 µM (active) in [3]; 33.4 µM (active) and 27.3 µM (active) in [4]; 161 µM (active) in experiment [5]; 49 µM (active) and 67.4 µM (active) in experiment [7]; 58.1 µM (active) and 100 µM (active) in [8]. Moreover, the AC50 in experiment [9] was 59.2 µM (active) [middle of 4 runs]; in experiment [10] it was 52.1 µM (active) [middle of 4 runs]. Further, the molecule was classed as inactive in experiment [1], in [3], in experiment [4], in experiment [5], in [6] and in experiment [7]. Besides, the molecule was called inactive in experiment [8], in experiment [9] and in [10].
For `CC(=N[Si](C)(C)C)O[Si](C)(C)C`, the result in experiment [1], in experiment [2], in [3], in [4], in experiment [5] and in experiment [6] was inactive. For the same molecule, the result in [7], in [8], in experiment [9] and in experiment [10] was inactive.
As for `CCOc1ccc(NC(C)=O)cc1`, the molecule was classed as inactive in experiment [1], in [2], in experiment [3], in experiment [4], in experiment [5] and in experiment [6]. Further, the call in experiment [7], in [8], in experiment [9] and in experiment [10] was inactive.
Take `CC=CC(=O)C1=C(C)C=CCC1(C)C`: the outcome in experiment [1], in [2], in experiment [3], in experiment [4], in experiment [5] and in experiment [6] was inactive. The result in experiment [7], in experiment [8], in experiment [9] and in experiment [10] was inactive.
